Assay results from ChEMBL document CHEMBL3988442, “University of Dundee, Small-Polar-MMV Screening Library” (2021).

biological target: Shiga toxin 2 (Escherichia coli O157:H7) (UniProt P09385+P09386); test: E. coli 0.157:H7 Shiga Toxin SOP - stx2 screening assay; assay type: functional; parameters: scale not given: direction of the effect not stated beside the values; conditions: 30 µM

Compared with `NC(=O)c1cc(C2CCCN(CCOCC(F)(F)F)C2)n[nH]1` (stereo not given), `Cc1nccn1C1CCCN(C(=O)COCC(F)(F)F)C1` (stereo not given) is lower in Percent Effect: -3.62% for the first, -10.2% for the second.

Going from `COC[C@H]1CCC[C@]12CN(C(=O)NCc1ccccc1)CCO2` to `CC(=O)N(Cc1noc(C)n1)C1CCN(CCOc2ccccc2)C1` (stereo not given), the Percent Effect falls from -17.2% to -29.9%.

Compared with `CCN1CCN(C(=O)c2ccn(C)c(=O)c2)CC1`, `CCN1CCC(NC(=O)CN2CCc3c(ncn3C)C2)CC1` is higher in Percent Effect: -14.7% for the first, 19.9% for the second.

Compared with `Cc1cc(C)c2nc(CN3CCOC(CCO)C3)cc(O)c2c1` (stereo not given), `CSc1ccc(-c2nc(CN3CCC(NC(C)=O)C3)c(C)o2)cc1` (stereo not given) is higher in Percent Effect: -15.7% for the first, -5.95% for the second.

Compared with `COc1ncccc1NC(=O)NCC1CCS(=O)(=O)C1` (stereo not given), `O=C(NCCCO)Nc1cccc(Cl)c1F` is lower in Percent Effect: -1.65% for the first, -9.57% for the second.

Going from `CCn1ccnc1CN1CCN(C(C)C(=O)N2CCC(C)CC2)CC1` (stereo not given) to `Cc1nc(CN2CCCN(CC(=O)Nc3cccnc3)CC2)no1`, the Percent Effect rises from -22.7% to 16.4%.

First: COc1ccc(C2Nc3cc(Cl)ccc3C3=NCCN32)cc1OC (stereo not given)
Second: CC1CN(C)CCN1C(=O)c1ccn(-c2cccc(Cl)c2)n1 (stereo not given)
The Percent Effect of the first is lower: -59.6% for the first, -4.97% for the second.

Compared with `COc1ccc(C2=CCN(C(=O)C3CCN(C)C(=O)C3)CC2)cc1` (stereo not given), `CCCN1C(=O)CC(N2CCN(c3ccc(F)cc3)CC2)C1=O` (stereo not given) is lower in Percent Effect: 27.5% for the first, -15.7% for the second.

Going from `CNc1cc2c(nn1)CCN(C(=O)C1CCCc3ccccc31)C2` (stereo not given) to `CNCC(=O)N1CCCC(c2nccnc2Oc2cccc(F)c2)C1` (stereo not given), the Percent Effect falls from 4.77% to 4.34%.

Compared with `CCc1nnc2n1CCN(CC(=O)Nc1cc(C(C)(C)C)nn1C)C2`, `CCCNC(=O)Cn1nc(C(C)C)c2cnn(C(C)(C)C)c2c1=O` is lower in Percent Effect: 28.9% for the first, 8.81% for the second.

First: CCOCC1CN(C(=O)N(C)C)Cc2nn(C)cc21 (stereo not given)
Second: CCOCC1CN(C(=O)C2=CCCC2)Cc2cnn(CC)c21 (stereo not given)
The Percent Effect of the first is lower: -4.03% for the first, 3.46% for the second.

Compared with `CC(=O)c1cccc(NC(=O)COc2c(C)n(C)ccc2=O)c1`, `CN1N=C(C(=O)Nc2cc(F)ccc2OCC2CCCO2)CCC1=O` (stereo not given) is higher in Percent Effect: -59.3% for the first, 5.1% for the second.

First: COCC1c2nnn(CC3CC3)c2CCN1C(=O)c1cccc(F)c1 (stereo not given)
Second: CSc1ncc(C(=O)N2C[C@H]3CC[C@@H]2CN(Cc2ccccc2)C3)cn1
The Percent Effect of the first is higher: 7.97% for the first, -17.1% for the second.

Compared with `COc1cccc(-c2nc(CNCCn3cccn3)cs2)c1`, `Cc1ncsc1C(=O)Nc1cccc(OCC(F)F)n1` is higher in Percent Effect: -60.9% for the first, 1.86% for the second.

Going from `Cc1nn(CC(=O)N2CCC(Nc3cccnn3)CC2)c(C)c1Cl` to `c1cnnc(N2CCCC(NCc3nnc(-c4ccco4)o3)C2)c1` (stereo not given), the Percent Effect falls from -23.6% to -79.7%.

Going from `c1cnnc(N2CCCC2CNCc2nc(C3CC3)no2)c1` (stereo not given) to `CN(Cc1cn2ccccc2c1C#N)C1CCCN(c2cccnn2)C1` (stereo not given), the Percent Effect falls from 5.95% to -75.3%.

First: Cc1nc(C2CCCN(C(=O)CO)C2)cc(N2CCOCC2)n1 (stereo not given)
Second: O=S(=O)(N1CCCCC1)N1CCc2nc(C3CCNCC3)ncc2C1
The Percent Effect of the first is higher: 17.9% for the first, 13.4% for the second.

First: CN(C)C(=O)CS(=O)(=O)Cc1cc(Cl)c2c(c1)OCCCO2
Second: CC(NC(=O)NCCCn1ccnc1)c1ccc2c(c1)OCCCO2 (stereo not given)
The Percent Effect of the first is higher: 29.6% for the first, 20.4% for the second.

Going from `c1cc2n(n1)CC(CNCc1ccc(OC3CCCCC3)nc1)CN2` (stereo not given) to `Cc1nc(-c2ccsc2)ccc1C(=O)NCCC1CCCO1` (stereo not given), the Percent Effect rises from -39.3% to -18.3%.

Compared with `CC(NC(=O)C1=NN(C)C(=O)CC1)c1ccc(F)cc1F` (stereo not given), `Cc1nc2ccccc2c(=O)n1CCC(=O)N1CCSCC1` is higher in Percent Effect: -6.55% for the first, 7.96% for the second.
